A selection: hits, their analogues and other compounds. The true share with any hit is near 4.1%.
DAX1 inh-1 – blocks DAX1 repression of SF-1 activated StAR promoter. HEK293T StAR-luciferase reporter, SF-1/DAX-1 repression relief. AID 652010. actives 1.1% (n = 370,000). inhibition, % at 6.8 µM;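 active means inhibition above the mean over all tested compounds plus 3 SD, cut at about 3.6% in these data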;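 further: higher inhibition means more luminescence from relief of DAX-1 repression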
hcDAF12 agonist – H. contortus DAF-12 activation, primary screen; HEK293 hcDAF-12 lit1-tk-luc reporter, luminescence; 0% DMSO, 100% Δ7-dafachronic acid; activation, % at 6.8 µM; actives 1.4% (n = 370,000); AID 652067;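 active means activation above the mean of all tested compounds plus 3 SD, cut at about 5.5% in these data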
DAX1 inh-2 – inhibitors of human orphan nuclear receptor DAX1 (NR0B1). HEK293 Gal4-DAX1 luciferase reporter, luminescence. inhibition, % at 6.75 µM. actives 0.99% (n = 340,000). AID 504766;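 active means inhibition above the mean over all tested compounds plus 3 SD, cut at about 4.2% in these data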;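 further: inhibition shows as a rise in luminescence from relieved DAX1 repression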
ssDAF-12 act – activates DAF-12 receptor from parasite S. stercoralis. HEK293 ssDAF-12/GRIP1 lit1-tk-luc reporter, luminescence; % of 3 µM dafachronic acid response. activation, % at 6.8 µM. actives 1% (n = 370,000). AID 652126;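 active means activation above the mean over all tested compounds plus 3 SD, cut at about 0.9% in these data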
hgDAF-12 ag – agonists of H. glycines DAF-12 nuclear receptor | activation, % at 6.8 µM | AID 687014 | actives 1.8% (n = 370,000) | HEK293 GAL4-hgDAF12 UAS-luciferase reporter, agonist luminescence; normalized to butyrate control;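 active means activation above a cutoff set at the mean of all screened compounds plus 3 SD, cut at about 10% in these data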
DAX1 conf – NR0B1 (human) inhibition, confirmation | HEK293T StAR-promoter luciferase reporter, SF-1/DAX-1 repression | inhibition, % at 6.8 µM | actives 87% (n = 2,400) | shares compounds with DAX1 inh-1;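 active means inhibition above the average of every tested compound plus 3 SD, cut at about 3.8% in these data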;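 further: active compounds raise luminescence by relieving repression of the StAR reporter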
Target sequence (P51843 whole entry, looked up): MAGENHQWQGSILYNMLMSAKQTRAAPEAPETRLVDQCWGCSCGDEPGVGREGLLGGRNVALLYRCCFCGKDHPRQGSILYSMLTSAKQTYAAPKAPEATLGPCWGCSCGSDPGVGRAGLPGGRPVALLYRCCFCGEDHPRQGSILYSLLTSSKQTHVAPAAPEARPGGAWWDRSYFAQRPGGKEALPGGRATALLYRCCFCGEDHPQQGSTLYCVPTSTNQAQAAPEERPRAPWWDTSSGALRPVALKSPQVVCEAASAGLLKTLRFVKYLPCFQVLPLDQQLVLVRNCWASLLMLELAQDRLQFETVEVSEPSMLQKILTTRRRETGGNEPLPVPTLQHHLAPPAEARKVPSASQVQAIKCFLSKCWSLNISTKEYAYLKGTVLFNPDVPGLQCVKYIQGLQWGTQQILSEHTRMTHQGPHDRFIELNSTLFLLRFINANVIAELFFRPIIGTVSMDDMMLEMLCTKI
SF1 AF2mut Luc – counter-screen for DAX1 inhibitors: nonselective inhibitors with SF-1 AF2 mutant; AID 652136; shares compounds with DAX1 inh-1; inhibition, % at 6.8 µM; HEK293 StAR-luciferase, luminescence; actives 78% (n = 2,400);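 active means inhibition above the mean of all tested compounds plus 3 SD, cut at about 3% in these data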
LXR ag – LXR-beta agonism as hcDAF-12 counter-screen. activation, % at 6.8 µM. shares compounds with hcDAF12 agonist. AID 743027. HEK293 Gal4-LXR tk-luc reporter, luminescence, 24 h; normalized: DMSO 0%, positive control 100%. 3,400 tested, under 10 active;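 active means mean percent activation of the reporter above a cutoff set as the average over tested compounds plus their standard deviation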
hcDAF12 ag – confirmation of H. contortus DAF-12 agonists; shares compounds with hcDAF12 agonist; HEK293 hcDAF-12 lit1-tk-luc reporter, luminescence; % of Δ7-dafachronic acid response; actives 61% (n = 3,400); activation, % at 6.8 µM;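 active means mean activation across triplicate tests above the threshold derived from the earlier primary screen, cut at about 5.5% in these data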
hgDAF12 conf – hgDAF-12 agonism, confirmation assay; HEK293 GAL4-hgDAF12 luciferase reporter, agonist mode; percent of butyrate response; shares compounds with hgDAF-12 ag; actives 80% (n = 3,300); activation, % at 6.8 µM;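 active means mean activation over triplicate wells above the hit cutoff derived from the earlier primary screen, cut at about 11% in these data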
LXRb DAF12 ctr – activates human LXR-beta, counter-screen for DAF-12 agonists | 3,300 tested, under 10 active | AID 743051 | activation, % at 6.8 µM | shares compounds with hgDAF-12 ag | HEK293 Gal4-LXR luciferase reporter, 24 h;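 active means mean activation of the triplicate above a set limit carried over from the primary screen, none filed active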
Large screens that a line does not name were inactive (follow-up assays come after a bar, where shown).

O=C(NNC1CC(=O)N(c2ccc(Cl)cc2)C1=O)c1ccccc1Cl (configuration not stated)	none
Cc1ccc(O)c(-c2cc(-c3ccccc3C)[nH]n2)c1	none
Nc1[nH]c(C(=O)c2ccccc2)c(-c2ccc(Cl)c(F)c2)c1C(=O)c1c[nH]c2ccccc12	none (no result: DAX1 inh-2)
Cc1cccc(NC(=O)c2cnc3scc(C)n3c2=O)c1	none
C=CCCC(=O)N(Cc1ccccc1)c1ccccc1C(=O)Nc1cc(OC)ccc1OC	none (no result: DAX1 inh-2)
COc1cccc(NC(=O)Nc2ccc3c(c2)nc(C)n3C)c1	DAX1 inh-1 4.7, hcDAF12 agonist 5.7, hgDAF-12 ag 20.4 | DAX1 conf 12.1 | SF1 AF2mut Luc 7.8 | hgDAF12 conf 14.8 | LXRb DAF12 ctr inactive
O=C(c1cccc(F)c1)N1CCCC(c2nc(-c3cccs3)no2)C1 (configuration not stated)	none (no result: DAX1 inh-2)
O=C(N/N=C/c1cccc(O)c1)c1ccc2c(c1)OCCO2	DAX1 inh-1 19, hcDAF12 agonist 13, ssDAF-12 act 1.1, hgDAF-12 ag 18 | DAX1 conf 17 | SF1 AF2mut Luc 9.4 | LXR ag inactive | hcDAF12 ag 8.5 | hgDAF12 conf 18 | LXRb DAF12 ctr inactive
Cc1nn(-c2ccccc2)c(Cl)c1/C=N/Nc1ccc(Cl)c(C(=O)O)c1	DAX1 inh-1 7.5, hcDAF12 agonist 9.9, ssDAF-12 act 1.2, hgDAF-12 ag 24 | DAX1 conf 16 | SF1 AF2mut Luc 7.9 | LXR ag inactive | hcDAF12 ag 11 | hgDAF12 conf 27 | LXRb DAF12 ctr inactive
Cc1cc(-c2nc3cc(F)ccc3s2)ccc1N	DAX1 inh-1 7.0, hcDAF12 agonist 18, ssDAF-12 act 3.7, hgDAF-12 ag 20 | DAX1 conf 8.4 | SF1 AF2mut Luc 4.5 | LXR ag inactive | hcDAF12 ag 17 | hgDAF12 conf 24 | LXRb DAF12 ctr inactive
O=C(Nc1ccccn1)c1ccc2c(c1)OCO2	DAX1 inh-1 6.1, hgDAF-12 ag 22.0 | DAX1 conf 6.8 | SF1 AF2mut Luc 3.4 | hgDAF12 conf 13.4 | LXRb DAF12 ctr inactive
O=C(Cc1ccccc1[N+](=O)[O-])OCC(=O)c1c[nH]c2ccccc12	none
CCOc1ccc2oc(C(=O)Nc3nccs3)c(C)c2c1	DAX1 inh-1 7.2, hcDAF12 agonist 5.9, hgDAF-12 ag 13.8 | DAX1 conf 15.3 | SF1 AF2mut Luc 7.5 | hgDAF12 conf 21.4 | LXRb DAF12 ctr inactive
CC(=O)N1C[C@H]2CON(C)[C@H]2C[C@H]1c1cccc(-c2ccccc2C)c1	none
CC(=O)c1cccc(NC(=O)c2cnn3ccccc23)c1	DAX1 inh-1 5.6, hcDAF12 agonist 5.8, hgDAF-12 ag 13.7 | DAX1 conf 6.5 | SF1 AF2mut Luc 5.2 | hgDAF12 conf 11.7 | LXRb DAF12 ctr inactive
Cc1ccc2nc(-c3ccc(NC(=O)C(C)N4C(=O)c5ccccc5C4=O)cc3)sc2c1 (configuration not stated)	DAX1 inh-1 6.2, hcDAF12 agonist 8.6, hgDAF-12 ag 21.5 | DAX1 conf 8.8 | SF1 AF2mut Luc 5.8 | LXR ag inactive | hcDAF12 ag inactive | hgDAF12 conf 13.2 | LXRb DAF12 ctr inactive
Cc1ccnc(NC(=O)c2cccc(S(=O)(=O)N3CCCc4ccccc43)c2)c1	DAX1 inh-1 7.7, hgDAF-12 ag 13.2 | DAX1 conf 9.1 | SF1 AF2mut Luc 6.4 | hgDAF12 conf 12.3 | LXRb DAF12 ctr inactive
Cn1cnc2c(cnn2C)c1=N	none

Screens: PubChem BioAssay, The Scripps Research Institute Molecular Screening Center
